# Values without a mark were called inactive.
# How the values were obtained:
# Assay in all cases: log2 ratio of Biotin-Ahx-Ub-VS probe labelling (fragment/DMSO); higher = less target engagement (more negative = stronger competition), active = hit call of the paper (q ≤ 0.05, log2 ratio ≤ -1)
# Conditions in all cases: compound concentration: 200 uM; treatment time: 3 h
# [1] = biological target: T1, USP19 (UniProt O94966)
# T1 sequence (whole entry): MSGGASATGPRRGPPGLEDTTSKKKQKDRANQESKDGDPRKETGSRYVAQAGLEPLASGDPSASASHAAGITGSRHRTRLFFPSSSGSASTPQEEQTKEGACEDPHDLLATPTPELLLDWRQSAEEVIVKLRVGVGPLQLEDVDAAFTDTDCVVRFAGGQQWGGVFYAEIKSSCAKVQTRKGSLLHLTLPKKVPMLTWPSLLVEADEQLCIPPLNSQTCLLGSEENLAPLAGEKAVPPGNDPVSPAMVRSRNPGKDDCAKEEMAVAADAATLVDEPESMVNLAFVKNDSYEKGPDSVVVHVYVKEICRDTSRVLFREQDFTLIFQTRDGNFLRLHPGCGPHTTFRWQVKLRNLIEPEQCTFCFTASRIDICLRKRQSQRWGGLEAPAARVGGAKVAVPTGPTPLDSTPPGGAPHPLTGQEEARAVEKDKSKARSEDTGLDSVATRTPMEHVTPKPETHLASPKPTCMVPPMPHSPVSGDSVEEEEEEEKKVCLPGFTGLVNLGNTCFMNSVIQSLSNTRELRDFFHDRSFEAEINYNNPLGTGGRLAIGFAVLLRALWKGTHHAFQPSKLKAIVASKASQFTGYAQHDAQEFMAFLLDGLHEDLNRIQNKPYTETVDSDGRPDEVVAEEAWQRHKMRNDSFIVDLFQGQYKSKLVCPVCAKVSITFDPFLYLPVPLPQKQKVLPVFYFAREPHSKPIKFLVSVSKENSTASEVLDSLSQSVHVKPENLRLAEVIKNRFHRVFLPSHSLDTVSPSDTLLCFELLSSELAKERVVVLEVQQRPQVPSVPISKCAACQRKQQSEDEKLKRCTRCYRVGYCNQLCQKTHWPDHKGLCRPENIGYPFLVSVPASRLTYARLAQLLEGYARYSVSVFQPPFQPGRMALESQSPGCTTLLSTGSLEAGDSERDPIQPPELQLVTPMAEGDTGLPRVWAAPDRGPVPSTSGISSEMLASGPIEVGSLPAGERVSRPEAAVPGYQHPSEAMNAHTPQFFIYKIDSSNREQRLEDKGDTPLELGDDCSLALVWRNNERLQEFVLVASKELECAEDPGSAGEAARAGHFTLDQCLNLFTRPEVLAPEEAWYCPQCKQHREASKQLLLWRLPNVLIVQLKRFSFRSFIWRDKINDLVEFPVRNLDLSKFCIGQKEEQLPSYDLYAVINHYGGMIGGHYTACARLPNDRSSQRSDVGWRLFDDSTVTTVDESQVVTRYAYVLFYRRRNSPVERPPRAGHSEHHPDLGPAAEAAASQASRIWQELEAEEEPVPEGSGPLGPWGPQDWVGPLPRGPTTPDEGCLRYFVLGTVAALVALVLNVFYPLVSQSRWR
# Method in brief: (§1)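 Fragment (200 µM) or vehicle was incubated for 3 h with triplicate HEK293T lysate samples of 495 µg, which were then treated with Biotin-Ahx-Ub-VS at 0.5 µM final for 1 h. Labelled DUBs were enriched on NeutrAvidin, digested with LysC and trypsin, and analysed by diaPASEF LC-MS/MS. Values are average log2 fragment/vehicle ratios from an unpaired t-test on global-median-normalised Spectronaut label-free quantities, using proteins with ≥2 unique peptides.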
# [2] = biological target: T2, USP22 (UniProt Q9UPT9)
# T2 sequence (whole entry): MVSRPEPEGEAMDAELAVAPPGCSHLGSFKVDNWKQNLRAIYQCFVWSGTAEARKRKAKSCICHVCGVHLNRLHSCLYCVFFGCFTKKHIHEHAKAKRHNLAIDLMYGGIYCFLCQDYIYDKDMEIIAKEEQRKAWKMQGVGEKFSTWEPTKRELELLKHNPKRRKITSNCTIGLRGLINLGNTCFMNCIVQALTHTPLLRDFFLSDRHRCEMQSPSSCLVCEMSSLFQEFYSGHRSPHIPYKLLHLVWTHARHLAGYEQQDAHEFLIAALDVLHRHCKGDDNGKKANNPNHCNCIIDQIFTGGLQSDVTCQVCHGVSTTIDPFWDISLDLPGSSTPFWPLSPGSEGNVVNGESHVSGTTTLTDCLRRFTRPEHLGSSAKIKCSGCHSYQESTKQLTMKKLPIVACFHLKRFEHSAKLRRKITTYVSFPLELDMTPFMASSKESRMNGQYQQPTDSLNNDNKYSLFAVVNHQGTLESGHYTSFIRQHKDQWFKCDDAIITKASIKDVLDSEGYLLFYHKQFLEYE
# Method in brief: as §1
# [3] = biological target: USP24 (UniProt Q9UPU5)
# Chain of USP24 (Q9UPU5 whole entry): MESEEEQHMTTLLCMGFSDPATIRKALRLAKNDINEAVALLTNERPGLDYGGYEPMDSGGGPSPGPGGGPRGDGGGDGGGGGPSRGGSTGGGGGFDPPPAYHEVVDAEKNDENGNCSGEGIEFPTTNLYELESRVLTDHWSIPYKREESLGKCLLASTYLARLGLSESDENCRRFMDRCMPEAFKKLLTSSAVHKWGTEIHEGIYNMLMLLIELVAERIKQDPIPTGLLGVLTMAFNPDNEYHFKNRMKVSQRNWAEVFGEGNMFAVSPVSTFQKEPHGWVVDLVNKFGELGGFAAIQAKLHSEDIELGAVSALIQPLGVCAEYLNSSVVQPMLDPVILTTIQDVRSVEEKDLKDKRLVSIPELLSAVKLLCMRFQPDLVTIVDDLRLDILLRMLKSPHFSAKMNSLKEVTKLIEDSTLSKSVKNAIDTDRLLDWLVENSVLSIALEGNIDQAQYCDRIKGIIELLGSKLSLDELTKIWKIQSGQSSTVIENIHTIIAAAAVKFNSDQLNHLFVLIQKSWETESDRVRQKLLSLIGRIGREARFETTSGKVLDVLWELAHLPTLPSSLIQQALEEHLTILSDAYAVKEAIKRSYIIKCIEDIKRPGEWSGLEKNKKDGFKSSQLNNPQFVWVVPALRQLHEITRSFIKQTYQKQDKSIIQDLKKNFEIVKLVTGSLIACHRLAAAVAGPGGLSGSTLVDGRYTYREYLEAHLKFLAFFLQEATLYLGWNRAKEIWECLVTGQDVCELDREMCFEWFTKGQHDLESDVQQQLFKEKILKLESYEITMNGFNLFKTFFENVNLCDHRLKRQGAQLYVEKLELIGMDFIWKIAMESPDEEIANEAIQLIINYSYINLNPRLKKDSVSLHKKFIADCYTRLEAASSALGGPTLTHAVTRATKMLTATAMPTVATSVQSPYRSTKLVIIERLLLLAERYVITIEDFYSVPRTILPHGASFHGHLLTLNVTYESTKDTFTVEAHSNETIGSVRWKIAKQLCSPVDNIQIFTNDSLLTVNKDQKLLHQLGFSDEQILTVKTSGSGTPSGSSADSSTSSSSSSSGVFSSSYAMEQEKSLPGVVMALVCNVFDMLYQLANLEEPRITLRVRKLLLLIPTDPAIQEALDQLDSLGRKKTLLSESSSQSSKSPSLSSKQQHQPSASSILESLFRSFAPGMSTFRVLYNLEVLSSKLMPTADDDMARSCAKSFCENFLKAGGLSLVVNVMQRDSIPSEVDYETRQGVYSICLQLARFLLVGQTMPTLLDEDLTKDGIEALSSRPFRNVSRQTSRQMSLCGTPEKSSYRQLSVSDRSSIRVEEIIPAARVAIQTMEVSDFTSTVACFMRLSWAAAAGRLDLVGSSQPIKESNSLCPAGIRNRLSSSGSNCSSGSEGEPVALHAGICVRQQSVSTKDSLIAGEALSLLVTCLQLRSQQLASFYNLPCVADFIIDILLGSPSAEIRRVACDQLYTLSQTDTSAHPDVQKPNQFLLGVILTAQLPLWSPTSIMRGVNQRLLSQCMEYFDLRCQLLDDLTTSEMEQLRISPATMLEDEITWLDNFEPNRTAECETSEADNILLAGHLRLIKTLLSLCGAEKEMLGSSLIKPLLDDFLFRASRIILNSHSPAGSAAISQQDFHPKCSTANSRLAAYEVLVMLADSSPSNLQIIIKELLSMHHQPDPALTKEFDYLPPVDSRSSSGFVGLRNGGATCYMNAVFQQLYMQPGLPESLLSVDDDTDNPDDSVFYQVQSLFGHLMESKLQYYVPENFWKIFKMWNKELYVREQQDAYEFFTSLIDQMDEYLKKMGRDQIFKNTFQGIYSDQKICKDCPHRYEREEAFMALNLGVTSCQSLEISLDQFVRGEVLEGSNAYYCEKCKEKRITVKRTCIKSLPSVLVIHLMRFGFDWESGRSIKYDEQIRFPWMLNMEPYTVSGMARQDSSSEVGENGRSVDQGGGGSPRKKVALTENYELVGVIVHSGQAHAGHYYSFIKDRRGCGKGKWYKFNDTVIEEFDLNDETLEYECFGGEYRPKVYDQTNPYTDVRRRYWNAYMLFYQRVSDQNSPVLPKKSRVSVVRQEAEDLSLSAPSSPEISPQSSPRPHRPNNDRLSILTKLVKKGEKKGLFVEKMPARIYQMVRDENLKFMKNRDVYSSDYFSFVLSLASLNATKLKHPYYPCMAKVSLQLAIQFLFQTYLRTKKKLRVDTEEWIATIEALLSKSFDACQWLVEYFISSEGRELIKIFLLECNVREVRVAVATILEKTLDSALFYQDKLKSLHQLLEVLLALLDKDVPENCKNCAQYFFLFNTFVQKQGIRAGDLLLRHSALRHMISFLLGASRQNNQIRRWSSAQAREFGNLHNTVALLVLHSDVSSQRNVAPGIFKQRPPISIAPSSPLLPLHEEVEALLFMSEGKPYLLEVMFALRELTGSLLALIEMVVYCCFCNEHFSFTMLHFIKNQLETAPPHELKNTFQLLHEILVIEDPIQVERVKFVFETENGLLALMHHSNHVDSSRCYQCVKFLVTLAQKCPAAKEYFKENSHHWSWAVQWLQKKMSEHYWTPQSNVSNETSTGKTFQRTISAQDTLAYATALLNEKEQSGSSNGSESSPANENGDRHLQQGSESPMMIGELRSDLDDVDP
# Method in brief: as §1
# [4] = biological target: T3, USP25 (UniProt Q9UHP3)
# T3 sequence (whole entry): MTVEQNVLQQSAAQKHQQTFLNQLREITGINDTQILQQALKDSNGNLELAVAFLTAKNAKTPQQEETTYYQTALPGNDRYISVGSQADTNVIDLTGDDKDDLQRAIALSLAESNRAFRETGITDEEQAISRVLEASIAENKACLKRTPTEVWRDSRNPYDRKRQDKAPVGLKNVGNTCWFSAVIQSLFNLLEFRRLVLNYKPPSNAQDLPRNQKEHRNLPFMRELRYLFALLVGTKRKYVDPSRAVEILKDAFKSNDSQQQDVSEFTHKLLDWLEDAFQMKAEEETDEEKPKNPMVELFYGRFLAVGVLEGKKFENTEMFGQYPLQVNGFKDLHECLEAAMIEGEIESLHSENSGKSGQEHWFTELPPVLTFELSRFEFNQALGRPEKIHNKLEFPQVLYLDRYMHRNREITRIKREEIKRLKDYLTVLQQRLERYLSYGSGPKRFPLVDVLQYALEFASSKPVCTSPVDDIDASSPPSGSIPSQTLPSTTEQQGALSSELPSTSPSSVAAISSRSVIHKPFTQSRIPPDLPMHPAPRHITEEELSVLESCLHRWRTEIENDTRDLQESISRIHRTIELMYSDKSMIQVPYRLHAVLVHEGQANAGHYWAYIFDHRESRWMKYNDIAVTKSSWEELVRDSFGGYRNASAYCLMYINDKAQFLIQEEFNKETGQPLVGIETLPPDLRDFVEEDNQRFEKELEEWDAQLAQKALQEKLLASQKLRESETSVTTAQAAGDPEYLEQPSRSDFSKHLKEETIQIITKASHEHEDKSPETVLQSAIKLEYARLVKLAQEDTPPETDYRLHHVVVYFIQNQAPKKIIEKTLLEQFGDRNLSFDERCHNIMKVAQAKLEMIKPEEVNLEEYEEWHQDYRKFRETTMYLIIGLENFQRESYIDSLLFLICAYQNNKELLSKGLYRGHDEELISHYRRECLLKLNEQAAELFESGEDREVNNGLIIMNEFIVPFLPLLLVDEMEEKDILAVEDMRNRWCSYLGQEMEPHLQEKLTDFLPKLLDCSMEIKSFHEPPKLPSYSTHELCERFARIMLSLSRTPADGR
# Method in brief: as §1
# [5] = biological target: T4, USP28 (UniProt Q96RU2)
# T4 sequence (whole entry): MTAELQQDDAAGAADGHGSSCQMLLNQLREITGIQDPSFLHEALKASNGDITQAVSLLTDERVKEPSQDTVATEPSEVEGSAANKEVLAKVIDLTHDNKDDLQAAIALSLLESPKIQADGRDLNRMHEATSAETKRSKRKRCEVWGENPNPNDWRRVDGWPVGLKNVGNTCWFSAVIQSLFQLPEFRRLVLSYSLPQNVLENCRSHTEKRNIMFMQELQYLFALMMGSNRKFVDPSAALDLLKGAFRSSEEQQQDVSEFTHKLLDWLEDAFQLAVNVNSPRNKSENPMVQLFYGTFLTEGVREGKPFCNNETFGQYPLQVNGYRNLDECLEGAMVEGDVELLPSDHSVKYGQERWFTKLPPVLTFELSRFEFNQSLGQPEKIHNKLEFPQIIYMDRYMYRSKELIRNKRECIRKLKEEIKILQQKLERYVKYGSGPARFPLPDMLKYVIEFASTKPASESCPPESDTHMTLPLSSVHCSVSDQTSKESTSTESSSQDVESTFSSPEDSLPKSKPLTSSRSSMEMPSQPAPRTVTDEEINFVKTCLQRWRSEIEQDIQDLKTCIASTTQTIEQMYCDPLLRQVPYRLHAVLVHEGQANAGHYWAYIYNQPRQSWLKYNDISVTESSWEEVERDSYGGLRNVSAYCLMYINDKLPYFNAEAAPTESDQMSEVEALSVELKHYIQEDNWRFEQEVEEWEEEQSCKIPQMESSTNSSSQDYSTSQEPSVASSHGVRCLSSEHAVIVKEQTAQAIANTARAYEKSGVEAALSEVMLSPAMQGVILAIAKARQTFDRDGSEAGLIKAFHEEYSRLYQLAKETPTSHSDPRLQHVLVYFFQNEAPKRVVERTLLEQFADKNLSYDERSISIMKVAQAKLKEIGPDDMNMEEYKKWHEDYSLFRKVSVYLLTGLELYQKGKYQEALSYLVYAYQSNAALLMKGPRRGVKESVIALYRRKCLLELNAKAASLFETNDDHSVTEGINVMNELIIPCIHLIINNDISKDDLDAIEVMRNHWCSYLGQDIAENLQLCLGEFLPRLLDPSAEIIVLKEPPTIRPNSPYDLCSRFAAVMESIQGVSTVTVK
# Method in brief: as §1
structure (smiles),measurement,setting,value
Cc1cccc(NC(=O)CCl)c1C,log2 ratio of Biotin-Ahx-Ub-VS probe labelling,[1],-0.393
same,log2 ratio of Biotin-Ahx-Ub-VS probe labelling,[2],-0.267
same,log2 ratio of Biotin-Ahx-Ub-VS probe labelling,[3],-0.573
same,log2 ratio of Biotin-Ahx-Ub-VS probe labelling,[4],-1.06 (active)
same,log2 ratio of Biotin-Ahx-Ub-VS probe labelling,[5],-1.32 (active)
